According to ChEMBL document CHEMBL4513216, “Probing the Open Global Health Chemical Diversity Library for Multistage-Active Starting Points for Next-Generation Antimalarials” (ACS Infect Dis, 2020):
Out of some 69,000 compounds screened, about 8,600 (12%) showed an effect of 50% or more. This is one part of a sample in which strong results are shown more often than they occur.

system: Plasmodium berghei; assay: Screen against P. berghei liver stage (PbLuc), transformed with Luciferase, at 10uM; type: functional, HepG2; details: tested at 10 uM

Row | SMILES | INHIBITION [%]
1 | CN(C)C(c1ccccn1)C1CCC(CNC(=O)C2CC2)CC1 (stereo not given) | -103
2 | OC1CCN(CCCNc2nccc(C3CCCC3)n2)CC1 | 31.4
3 | Cn1ncnc1-c1ccnc(NCCCc2ccncc2)n1 | 94.3
4 | Cc1cccc(N2CCC3(CCN(Cc4ccccn4)CC3)CC2)n1 | 15.3
5 | O=C(NCc1ccco1)[C@H]1C[C@@H]2CCN(c3ccncn3)C[C@@H]2O1 | 21.7
6 | CCC[C@H]1CN(S(=O)(=O)c2ccc(-c3c(C)noc3C)s2)C[C@@H]1N | 72.6
7 | O=C(c1cnc2c(cnn2C2CCCC2)c1)N1CCCSCC1 | 36.1
8 | CC(C)(C)c1ncc(C(=O)NCCNC(=O)c2ccco2)s1 | -21.5
9 | CCOC(=O)N1CCN(c2nc(NCCO)c3ccccc3n2)CC1 | 6.54
10 | COc1c(C)cnc(CN2CCCC(c3noc(C4CC4)n3)C2)c1C (stereo not given) | 17.1
11 | c1cc(COC[C@H]2CCC[C@]23CNCCO3)ccn1 | 53
12 | Cc1ccccc1OCCN1CCCC(c2cc(C(N)=O)[nH]n2)C1 (stereo not given) | 23.5
13 | Cc1cccc2c1nc1n2[C@@H](CNC(=O)c2ccccn2)COC1 | 37.4
14 | CC(Nc1nc(-c2ccncc2)nc2c1CCNC2)c1ccccc1 (stereo not given) | 46.3
15 | Cn1c(CN2CCOCC2)cc(=O)c(O)c1CN1CCCCC1 | 30.2
16 | O=C(C1CCOC1)N1CCN(Cc2ccc3c(c2)CCO3)CC1 (stereo not given) | 41.5
17 | CCCC(=O)N(C)c1cc(C#N)c2ccccc2n1 | -31.7
18 | CC(O)CN1CCN(C(=O)c2ccc3c(c2)COC3)CC1 (stereo not given) | 60.5
19 | CCN(CC)c1ncnc2c(C)nn(CC)c12 | 35.4
20 | COc1ccc(C)cc1-c1csc(N)c1C#N | 1.86
21 | Cn1cc(C(=O)NCC2CCN(C(=O)NC3CCCCC3)CC2)cn1 | -3.7
22 | O=C(C1CC1)N1CCCCCC1C1CCN(c2ncccn2)CC1 (stereo not given) | 22.3

Row | SMILES | INHIBITION [%]
23 | COCCNc1c(C#N)c2c(c3nncn13)CN(C)CC2 | 32.5
24 | CCCn1nc(C)c(C(=O)N(C)[C@@H]2CC[C@@H](N3CCCC3)[C@@H]2O)c1C | 32
25 | O=C(CC1NC(N2CCc3ccccc3C2)=NC1=O)Nc1ccccc1 (stereo not given) | 19.3
26 | CN(C)C[C@H]1OC[C@@H]2CCN(S(=O)(=O)c3ccccc3)C[C@@H]21 | 26.7
27 | CC(NC(=O)NCCOc1ccc(Cl)cc1)c1nncn1C (stereo not given) | 39.7
28 | O=C(Nc1ccc2c(c1)OCO2)N1CCN(CCn2ccnc2)CC1 | 6.99
29 | Cn1c(C2CC2)nc2c1CCN(CC(=O)Nc1nncs1)C2 | 17
30 | CNc1ncc(C(=O)N[C@H]2CN(CCCSC)C[C@@H]2C2CC2)cn1 | 1.71
31 | CC(C)n1ccnc1CN1CCCN(C(=O)c2cscn2)CC1 | 54.9
32 | Cc1cnn(CC2CN(Cc3nnc(-c4ccccc4)o3)CCO2)c1 (stereo not given) | -13.3
33 | CC(C)OCc1ncn2c1CN(Cc1cnn(C)c1)CCC2 | -7.24
34 | NC(=O)NCCC(=O)NCc1nn(-c2ccccc2)c2c1CCC2 | 15.115
35 | Cc1cc(CN(C2CC2)C(C)C(C)C)on1 (stereo not given) | -21.8
36 | O=C1NCC(C(=O)Nc2ncc(Cc3ccc(F)cc3)s2)N1 (stereo not given) | 26.5
37 | CN(C)CCC1CCN(Cc2ccn(C)c(=O)c2)CC1 | -8.11
38 | Cc1nc(CN2CCCC(c3nc(C)n4c(C)c(C)sc34)C2)co1 (stereo not given) | 19.6
39 | OC1CCCN(Cc2cn(CC3CCN(C4CCSCC4)CC3)nn2)C1 (stereo not given) | 18.3
40 | CC(=O)N(C)Cc1ccccc1NCc1c(C)noc1C | -16.1
41 | CCC(CC#N)n1ccc(C(F)(F)F)n1 (stereo not given) | 21.9
42 | Cc1nc(C)c(CN2CCC(N(C)Cc3nnc(C4CC4)o3)C2)s1 (stereo not given) | -21.9
43 | COCCN1CCC(CN(Cc2ccncc2)C2CCC2)CC1 | 43.7
44 | CN(C)CCn1c2c(ccc1=O)CCN(Cc1ccncc1)CC2 | -7.24

Row | SMILES | INHIBITION [%]
45 | CN(CCN1CCN(c2ccccc2)CC1)C(=O)Nc1ccncc1 | 73.2
46 | O=C(Nc1ccccn1)c1nc(N2CCCC2)ncc1Cl | -4.48
47 | CCc1c(C)nc2n(c1=O)CC(C(=O)Nc1ccccc1C)CS2 (stereo not given) | 42.4
48 | O=C(C1CCCC1)N1CC2(CCN(C3COC3)CC2)Cc2ccccc21 | 53.2
49 | Cn1nc(CNC(=O)C2CCCCC2)cc1C1CC1 | 13.6
50 | O=C(CCn1nc(-c2cccs2)oc1=O)Nc1cccc(F)c1 | 31.9
51 | Cc1nc(Nc2nncs2)cc(C2CNC2)n1 | 12.75
52 | CC(C)c1nsc(N2CCSCC2)n1 | -8
53 | CN(Cc1ccncc1)C(CO)c1cccc(F)c1 (stereo not given) | 68.5
54 | Cc1ccc(NC(=O)Nc2cnc(N3CCN(C)CC3)nc2)c(Cl)c1 | 57.6
55 | O=S(=O)(c1ccccc1Cl)N1CCc2nc(C3CCNCC3)ncc2C1 | 75.6
56 | CCC(CC)C(=O)N1CCOC2(COCCN(CC(=O)NC)C2)C1 (stereo not given) | -13
57 | c1ccc2sc(N3CCCN(c4ncnc5c4CCNC5)CC3)nc2c1 | 74.5
58 | CC(C)Nc1ncnc2c1CCN(C(=O)c1ccccc1F)CC2 | 32.2
59 | CC(=O)NCC(=O)N1CCC2(CC1)NC(=O)CC2c1cccnc1 (stereo not given) | 34.6
60 | O=C(c1ccc2[nH]ccc2c1)N1CC[C@@H]2CN(CC3CC3)CCO[C@@H]2C1 | 60.2
61 | CN(C)[C@@H]1CCN(C(=O)c2cccn2C)[C@H]1Cc1cnn(C)c1 | 57.9
62 | CN(Cc1ccc(C2CC(=O)Nc3cc4[nH]ncc4cc32)o1)S(C)(=O)=O (stereo not given) | 70.2
63 | O=C(c1ccoc1)N1CCC2(C1)CN(c1ncc(F)cn1)C2 | -0.813
64 | CC(C)CS(=O)(=O)N1C[C@@H]2C[C@H](C(=O)NCc3ccccc3)[C@H](C1)O2 | 9.48
65 | Cn1c(=O)oc2cc(S(=O)(=O)N3CCC(c4ccccc4)C3)c(Cl)cc21 (stereo not given) | 55
66 | O=C1[C@@H]2CN(c3ncccc3Cl)C[C@]2(C(=O)O)CN1CC1CC1 | 39.1

Row | SMILES | INHIBITION [%]
67 | O=C(CCN1CCCC(CO)(CC2CC2)C1)NCc1cccc(Cl)c1 (stereo not given) | 4.66
68 | Cn1cnc(S(=O)(=O)N2C[C@H]3CN(Cc4ccccn4)C[C@H]3C2)c1 | 76.4
69 | CCS(=O)(=O)c1ccc2oc([C@H]3CCN(Cc4ccccc4)C3)nc2c1 | -81.2
70 | CCCC(=O)NCCc1nc2cc(-c3ccc(OC)cc3)ncn2n1 | -3
71 | CCc1nc(C(=O)N2CCN(C)CC2)nn1-c1ccccc1Cl | 34.7
72 | CN(C)C(=O)c1n[nH]c2c1CN(Cc1ccccn1)CC2 | -27
73 | O=C(NCCNc1ccc(C(F)(F)F)cn1)c1ccoc1 | 22.8
74 | CC(C)(C)NC(=O)COc1ccc(Oc2ccccn2)cc1 | 23.7
75 | c1ccc(CCN2CCC(OCC3CCCCO3)CC2)nc1 (stereo not given) | 7.24
76 | COCC(=O)N1CCC(c2cc3n(n2)[C@@H](C(F)(F)F)C[C@@H](C)N3)CC1 | 49.6
77 | CNC(=O)C1CN(C(C)C)CCN1c1nc(C)cc(C)n1 (stereo not given) | 3.48
78 | CC(=O)CN1CCC2(CC1)c1ccccc1[C@@H](N1CCSCC1)[C@@H]2O | 22.3
79 | CCc1nc(NCCc2nc(C)c(C)s2)c2cnn(C)c2n1 | 27.6
80 | CCN(C)S(=O)(=O)N(CC)Cc1cccc(-c2ccncc2)c1 | 58.3
81 | O=C(NCCn1cc(Cl)cn1)C1CCN(C(=O)C2CC2)CC1 | 2.55
82 | C[C@@H]1CN(C2Cc3ccccc3C2)CC[C@@]1(O)C1CCOCC1 | 10.2
83 | C[C@@H]1C[C@@H]2CCN(Cc3ccncc3)C[C@H]2O1 | 15.9
84 | O=C(Cc1ccsc1)N1CCCC(c2cc(C(F)F)n3ncnc3n2)C1 (stereo not given) | 28
85 | N[C@@H]1CC[C@H](C(=O)NCCn2cc(Cl)cn2)C1 | 60.1
86 | Cc1ncc(CN2Cc3ccccc3OC3(CCC(CO)CC3)C2)cn1 (stereo not given) | 47.2
87 | CCc1nc(CN(C(C)=O)C2CCN(CC3CCOCC3)C2)no1 (stereo not given) | 17.4
88 | CCc1cnc(CNc2cccc3c2CCN(S(=O)(=O)CC)C3)o1 | 39.6

Row | SMILES | INHIBITION [%]
89 | Cn1cccc1C(=O)N1CCc2ncnc(C3CC3)c2CC1 | 35.8
90 | CCc1nnc2n1CCN(C(=O)CCc1ccc(C)c(Cl)c1)C2 | -27
91 | CCc1nn(C)c2[nH]nc(NC(=O)c3cccnc3OCC(C)C)c12 | 47.4
92 | COc1ccc2c(c1)C1(CCN(Cc3ccccn3)CC1)N(C)CC2 | -73.3
93 | CCOC(=O)CCN(Cc1cccnc1)C(=O)c1cc(Cl)c[nH]1 | 57.5
94 | O=C(CCc1nc(C2CC2)no1)c1ccc(F)c(F)c1 | -2.43
95 | Cc1ccccc1SC1CCN(C(=O)CCCS(N)(=O)=O)CC1 | 53.7
96 | Cc1ccc(NC2CCN(C(=O)c3ccnc(N(C)C)c3)CC2)nn1 | -115
97 | COCCC(=O)N1CCC(C(=O)c2cc(C)cnc2N)CC1 | -26.2
98 | Cc1ccc(CN2C[C@H]3OC(=O)N(Cc4ccccn4)[C@H]3C2)o1 | 22.9
99 | COC(=O)CCCn1ccnc1-c1ccc(OC)c(F)c1F | 43.9
100 | NCc1cccc(-c2cccnc2C(=O)NCCN2CCCC2)c1 | -8.58
101 | Cc1nc(CN2C(=O)CCC23CCN(c2ncccn2)CC3)cs1 | -38.1
102 | O=C(C1CN(CC2CC2)CC12CCOCC2)N1CCOCC1 (stereo not given) | -7.24
103 | CSc1ncn(-c2nc(N(C)C)nc(N(C)C)n2)n1 | 21.2
104 | CCNCCC(Cc1ccccc1)c1ccco1 (stereo not given) | 31.2
105 | CCS(=O)(=O)CCNC(=O)NC(C)c1ccc(C)s1 (stereo not given) | 17
106 | CC(C(=O)N1CCCN(Cc2cscn2)CC1)N1CCOCC1 (stereo not given) | -4.3
107 | CCCC(NC(=O)c1ccccc1Br)c1nnn[nH]1 (stereo not given) | 43.1
108 | Cc1cnn(CC2CCCN2Cc2nccn2CC(F)(F)F)c1 (stereo not given) | -10.1
109 | Cc1csc(C2CCCCN2C(=O)c2c[nH]c(C)n2)n1 (stereo not given) | 1.75
110 | CC(=O)Nc1ncc(S(=O)(=O)Nc2ccc3c(c2)OCCO3)s1 | 81.4
